# Data from PubChem BioAssay (NCATS).
# Records with an inconclusive call do not appear. A call without a number means that no potency is given here. Active and inactive are the calls of the source. Calls follow the shape of the dose curve; as a rule, active = well fitted inhibition curve with a large enough effect; inconclusive = small, poorly fitted or top-dose-only effect; inactive = flat fitted curve, though single readings scatter.
# Assays:
# [1] = target: Ubiquitin carboxyl-terminal hydrolase 1 (Homo sapiens) (UniProt O94782); assay: Inhibitors of USP1/UAF1: Pilot qHTS (AID 504865);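 also: rhodamine fluorescence freed from ubiquitin-rhodamine substrate followed over time; top concentration of the series differs between compounds; nearly all actives have a fitted effect of over 35% in size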
# Chain of Ubiquitin carboxyl-terminal hydrolase 1 (Homo sapiens) (O94782 whole entry, looked up): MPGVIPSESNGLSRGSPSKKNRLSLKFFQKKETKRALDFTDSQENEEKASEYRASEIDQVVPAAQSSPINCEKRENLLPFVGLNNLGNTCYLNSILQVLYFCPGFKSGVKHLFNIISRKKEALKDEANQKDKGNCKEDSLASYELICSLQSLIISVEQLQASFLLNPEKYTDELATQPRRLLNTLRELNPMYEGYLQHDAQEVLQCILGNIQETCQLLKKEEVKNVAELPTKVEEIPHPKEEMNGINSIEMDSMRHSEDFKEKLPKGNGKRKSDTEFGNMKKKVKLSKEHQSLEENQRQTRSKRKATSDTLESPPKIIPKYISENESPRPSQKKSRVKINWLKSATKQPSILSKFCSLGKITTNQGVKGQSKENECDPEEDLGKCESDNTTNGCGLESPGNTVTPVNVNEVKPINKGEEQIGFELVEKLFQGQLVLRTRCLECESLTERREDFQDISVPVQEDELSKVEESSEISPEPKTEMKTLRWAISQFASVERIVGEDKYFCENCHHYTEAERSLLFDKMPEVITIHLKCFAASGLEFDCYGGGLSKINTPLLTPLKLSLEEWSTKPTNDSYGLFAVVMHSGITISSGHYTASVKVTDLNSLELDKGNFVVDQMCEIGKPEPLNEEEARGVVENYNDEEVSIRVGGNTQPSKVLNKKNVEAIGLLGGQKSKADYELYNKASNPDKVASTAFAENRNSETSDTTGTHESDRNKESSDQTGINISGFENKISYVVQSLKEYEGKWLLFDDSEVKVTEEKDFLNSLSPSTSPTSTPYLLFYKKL
# Procedure, shortened: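 USP1/UAF1 complex at 1 nM preincubated 15 min at room temperature with compound, then Ub-Rho substrate added at 150 nM final. Fluorescence (480/540 nm) read kinetically in 50 mM HEPES pH 7.8, 0.5 mM EDTA, 1 mM TCEP, 0.1 mg/ml BSA, 0.01% Tween-20.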
# AA1029 = assay: qHTS profiling for inhibitors of Plasmodium falciparum proliferation (AID 504749); also: nearly all actives have a fitted effect of over 60% in size; conditions: P. falciparum in erythrocytes, SYBR Green DNA, 72 h; series mostly up to 28.7 µM
# Procedure, shortened: (§1)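 Each compound contacts P. falciparum-infected red blood cells for 72 h at 37 C; lysis buffer (Tris, EDTA, saponin, Triton X, SYBR Green I) is added and fluorescence measured next morning; values normalized to controls.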
# CP211 = assay: as above; conditions: P. falciparum in erythrocytes, SYBR Green DNA, 72 h; series mostly up to 28.7 µM
# Procedure, shortened: as §1
# CP217 = assay: as above; conditions: P. falciparum in erythrocytes, SYBR Green DNA, 72 h; series mostly up to 28.7 µM
# Procedure, shortened: as §1
# CP260 = assay: as above; conditions: P. falciparum in erythrocytes, SYBR Green DNA, 72 h; series mostly up to 28.7 µM
# Procedure, shortened: as §1
# CP297 = assay: as above; conditions: P. falciparum in erythrocytes, SYBR Green DNA, 72 h; series mostly up to 28.7 µM
# Procedure, shortened: as §1
# CP315 = assay: as above; conditions: P. falciparum in erythrocytes, SYBR Green DNA, 72 h; series mostly up to 28.7 µM
# Procedure, shortened: as §1
# DIV14 = assay: as above; conditions: P. falciparum in erythrocytes, SYBR Green DNA, 72 h; series mostly up to 28.7 µM
# Procedure, shortened: as §1
# DIV17 = assay: as above; conditions: P. falciparum in erythrocytes, SYBR Green DNA, 72 h; series mostly up to 28.7 µM
# Procedure, shortened: as §1
# FAB9 = assay: as above; conditions: P. falciparum in erythrocytes, SYBR Green DNA, 72 h; series mostly up to 28.7 µM
# Procedure, shortened: as §1
# ICS = assay: as above; conditions: P. falciparum in erythrocytes, SYBR Green DNA, 72 h; series mostly up to 28.7 µM
# Procedure, shortened: as §1
# JCK = assay: as above; conditions: P. falciparum in erythrocytes, SYBR Green DNA, 72 h; series mostly up to 28.7 µM
# Procedure, shortened: as §1
# N140 = assay: as above; conditions: P. falciparum in erythrocytes, SYBR Green DNA, 72 h; series mostly up to 28.7 µM
# Procedure, shortened: as §1
# PC15 = assay: as above; conditions: P. falciparum in erythrocytes, SYBR Green DNA, 72 h; series mostly up to 28.7 µM
# Procedure, shortened: as §1
# TAB113 = assay: as above; conditions: P. falciparum in erythrocytes, SYBR Green DNA, 72 h; series mostly up to 28.7 µM
# Procedure, shortened: as §1
# TAB165 = assay: as above; conditions: P. falciparum in erythrocytes, SYBR Green DNA, 72 h; series mostly up to 28.7 µM
# Procedure, shortened: as §1
# W2 = assay: as above; conditions: P. falciparum in erythrocytes, SYBR Green DNA, 72 h; series mostly up to 28.7 µM
# Procedure, shortened: as §1
# [2] = target: Tyrosyl-DNA phosphodiesterase 1 (Homo sapiens) (UniProt Q9NUW8); assay: Confirmation Assay for Inhibitors of Tyrosyl-DNA Phosphodiesterase (TDP1) (AID 489007); conditions: recombinant human TDP1 enzymatic activity, dose-response; also: potency is read from the fitted curve at half-maximal effect; nearly all actives have a fitted effect of over 40% in size
# Chain of Tyrosyl-DNA phosphodiesterase 1 (Homo sapiens) (Q9NUW8 whole entry, looked up): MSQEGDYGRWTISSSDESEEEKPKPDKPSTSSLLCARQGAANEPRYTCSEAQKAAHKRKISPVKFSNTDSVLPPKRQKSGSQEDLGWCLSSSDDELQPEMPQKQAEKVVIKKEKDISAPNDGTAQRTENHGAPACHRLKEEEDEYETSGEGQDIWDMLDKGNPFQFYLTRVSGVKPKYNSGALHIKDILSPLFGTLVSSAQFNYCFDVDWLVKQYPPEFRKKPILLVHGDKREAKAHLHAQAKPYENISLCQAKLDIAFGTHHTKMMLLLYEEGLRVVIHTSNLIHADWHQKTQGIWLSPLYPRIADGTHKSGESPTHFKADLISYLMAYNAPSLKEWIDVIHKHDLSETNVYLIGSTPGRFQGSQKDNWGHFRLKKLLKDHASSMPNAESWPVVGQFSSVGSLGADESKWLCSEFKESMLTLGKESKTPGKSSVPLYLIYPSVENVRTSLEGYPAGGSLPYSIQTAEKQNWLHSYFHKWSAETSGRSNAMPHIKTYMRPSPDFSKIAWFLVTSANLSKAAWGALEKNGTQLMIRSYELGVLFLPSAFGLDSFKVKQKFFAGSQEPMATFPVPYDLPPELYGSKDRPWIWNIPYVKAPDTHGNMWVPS
# Procedure, shortened: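 AlphaScreen assay of tyrosine-FITC cleavage from a biotinylated DNA substrate (15 nM) by E. coli-expressed human Tdp1 (1 nM). Sequence: compound preincubation 15 min, reaction 5 min, bead detection 10 min, all at room temperature. No-enzyme wells give maximum signal.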
# CP215 = assay: qHTS profiling for inhibitors of Plasmodium falciparum proliferation (AID 504749); also: nearly all actives have a fitted effect of over 60% in size; conditions: P. falciparum in erythrocytes, SYBR Green DNA, 72 h; series mostly up to 28.7 µM
# Procedure, shortened: as §1
# CP335 = assay: as above; conditions: P. falciparum in erythrocytes, SYBR Green DNA, 72 h; series mostly up to 28.7 µM
# Procedure, shortened: as §1
smiles,measurement,setting,value
CCCC[C@H]1C(=O)N(c2ccccc2)N(c2ccc(O)cc2)C1=O,Potency,[1],inactive
same,Potency,AA1029,inactive
same,Potency,CP211,inactive
same,Potency,CP217,inactive
same,Potency,CP260,inactive
same,Potency,CP297,inactive
same,Potency,CP315,inactive
same,Potency,DIV14,inactive
same,Potency,DIV17,inactive
same,Potency,FAB9,inactive
same,Potency,ICS,inactive
same,Potency,JCK,inactive
same,Potency,N140,inactive
same,Potency,PC15,inactive
same,Potency,TAB113,inactive
same,Potency,TAB165,inactive
same,Potency,W2,inactive
CC1=N/C(=C/c2ccco2)C(=O)O1,Potency,[2],3.55 µM (active)
CCN(c1ccccc1)S(=O)(=O)c1cc(C(=O)O)ccc1C,Potency,[2],12.6 µM (active)
CCCn1c(SCC(=O)NC(=O)NCc2ccco2)n[nH]c1=O,Potency,[2],25.1 µM (active)
CCC(=O)c1ccc(CCCCCC(=O)O)s1,Potency,[2],31.6 µM (active)
O=C(N/N=C/c1cccc(Br)c1)c1ccc(Br)cc1,Potency,[2],50.1 µM (active)
CC(=O)Nc1ccc2c(COC(=O)CC3Sc4ccccc4NC3=O)cc(=O)oc2c1 (configuration not stated),Potency,[2],15.8 µM (active)
Cc1cc(C(=O)O)ccc1-c1ccc(/C=C2\NC(=O)N(Cc3ccc(F)cc3)C2=O)o1,Potency,[2],4.47 µM (active)
Cc1ccc(-c2nc3c(c(SCC(=O)Nc4cccc(C(=O)O)c4)n2)Cc2cccc(C)c2O3)cc1,Potency,[2],4.08 µM (active)
CC(C)CN(C(=O)COC(=O)c1cc2c(s1)CCC2)C1CCS(=O)(=O)C1 (configuration not stated),Potency,[2],44.7 µM (active)
COc1ccc(OCc2cc(C(=O)O)c(C)o2)cc1,Potency,[2],10 µM (active)
Cn1c(-n2cccc2)c(-c2c(-c3ccccc3)[nH]c3c2c(=O)[nH]c(=O)n3C)c(=O)[nH]c1=O,Potency,[2],100 µM (active)
COc1ccc2cc3cc(C(=O)NCc4cccs4)oc3nc2c1,Potency,[2],25.1 µM (active)
O=C(O)C1Cc2ccccc2CN1C(=O)COc1ccc(Br)cc1 (configuration not stated),Potency,[2],15.8 µM (active)
c1ccc(N2N=C(c3cccs3)CC2c2ccco2)cc1 (configuration not stated),Potency,[2],112 µM (active)
O=c1c2nc(Br)n([C@@H]3O[C@@H]4CO[P@@](O)(=S)O[C@H]4[C@H]3O)c2nc2[nH]c(-c3ccccc3)cn12,Potency,[2],12.6 µM (active)
O=C(O)c1ccc(CSc2n[nH]c(-c3ccco3)n2)cc1,Potency,[2],39.8 µM (active)
O=C1CC(=O)N(Cc2ccco2)C(=S)N1,Potency,[2],15.8 µM (active)
NC(=O)c1oc2ccccc2c1NC(=O)c1nc2ccccc2s1,Potency,[2],15.8 µM (active)
Cc1ccccc1Nc1cccc2nonc12,Potency,[2],100 µM (active)
Cn1nnnc1SCC(=O)Nc1ccccn1,Potency,[2],7.08 µM (active)
CO/N=C(/C(=O)N[C@@H]1C(=O)N2C(C(=O)O)=C(C[n+]3ccc(N)n3CCO)CS[C@H]12)c1csc(N)n1,Potency,[1],inactive
same,Potency,AA1029,inactive
same,Potency,CP211,inactive
same,Potency,CP215,inactive
same,Potency,CP217,inactive
same,Potency,CP260,inactive
same,Potency,CP297,inactive
same,Potency,CP315,inactive
same,Potency,CP335,inactive
same,Potency,DIV14,inactive
same,Potency,DIV17,inactive
same,Potency,FAB9,inactive
same,Potency,ICS,inactive
same,Potency,JCK,inactive
same,Potency,N140,inactive
same,Potency,PC15,inactive
same,Potency,TAB113,inactive
same,Potency,TAB165,inactive
same,Potency,W2,inactive
Cc1nn(-c2ccccc2)c(C)c1S(=O)(=O)O,Potency,[2],25.1 µM (active)
CCCCN1CC(O)C(O)C(O)C1CO (configuration not stated),Potency,[1],inactive
same,Potency,AA1029,inactive
same,Potency,CP211,inactive
same,Potency,CP215,inactive
same,Potency,CP217,inactive
same,Potency,CP260,inactive
same,Potency,CP297,inactive
same,Potency,CP315,inactive
same,Potency,CP335,inactive
same,Potency,DIV14,inactive
same,Potency,DIV17,inactive
same,Potency,FAB9,inactive
same,Potency,ICS,inactive
same,Potency,JCK,inactive
same,Potency,N140,inactive
same,Potency,PC15,inactive
same,Potency,TAB113,inactive
same,Potency,TAB165,inactive
same,Potency,W2,inactive
COc1ccc(N2Cc3cccc(C(=O)O)c3C2=O)cc1,Potency,[2],2.51 µM (active)
Cc1ccc(NC(=O)CN2C(=O)S/C(=C\c3cccn3-c3cccc(C(=O)O)c3)C2=O)c(C)c1,Potency,[2],15.8 µM (active)
Cc1nnc(NC(=O)CSc2ccc(-c3ccco3)nn2)s1,Potency,[2],14.1 µM (active)
OC[C@@H]1[C@@H](c2ccccc2)C(c2cccc(Cl)c2)=NN1c1ccccc1,Potency,[2],10 µM (active)
Nc1cc([N+](=O)[O-])ccc1N1C(=O)CCCC1=O,Potency,[2],15.8 µM (active)
CCOC(=O)c1sc(NC(=O)C2CC=CCC2C(=O)O)nc1C (configuration not stated),Potency,[2],39.8 µM (active)
OC[C@@H]1[C@@H](c2ccc(Cl)cc2)C(c2cccc(Cl)c2)=NN1c1ccccc1,Potency,[2],50.1 µM (active)
O=c1[nH]c(=O)n(C2C[C@H](O)[C@@H](CO)O2)cc1C(F)(F)F (some centres not stated),Potency,[1],inactive
same,Potency,AA1029,inactive
same,Potency,CP211,inactive
same,Potency,CP215,inactive
same,Potency,CP217,inactive
same,Potency,CP260,inactive
same,Potency,CP297,inactive
same,Potency,CP315,inactive
same,Potency,CP335,inactive
same,Potency,DIV14,inactive
same,Potency,DIV17,inactive
same,Potency,FAB9,inactive
same,Potency,ICS,inactive
same,Potency,JCK,inactive
same,Potency,N140,inactive
same,Potency,PC15,inactive
same,Potency,TAB113,inactive
same,Potency,TAB165,inactive
same,Potency,W2,inactive
